Measurements published in the supplement of paper PMC3334620.
In all, about 33,000 sequences were measured (“E-score (-0.5 to 0.5)”: median about -0.017, highest 2% from about 0.3 on). What follows is part of a selection rich in the highest values, with near analogues and random picks from the rest.

Molecular target: T1, Sut1 (UniProt P53032)
T1 sequence: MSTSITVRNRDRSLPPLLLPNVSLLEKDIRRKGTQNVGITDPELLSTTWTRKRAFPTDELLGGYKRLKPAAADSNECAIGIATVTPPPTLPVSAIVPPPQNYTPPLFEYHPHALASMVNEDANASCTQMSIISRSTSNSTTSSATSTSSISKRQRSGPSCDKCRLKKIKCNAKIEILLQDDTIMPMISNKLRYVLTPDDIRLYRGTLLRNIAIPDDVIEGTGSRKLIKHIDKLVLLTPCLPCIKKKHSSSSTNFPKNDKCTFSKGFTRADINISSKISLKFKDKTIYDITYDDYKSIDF
Test: PBM E-score (8-mer binding enrichment) (E-score (-0.5 to 0.5)); higher = stronger / more preferred TF binding
Settings: protein concentration: 200 nM; construct: GST-full length
Experimental: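 Universal 'all 10-mer' protein binding microarrays (Agilent AMADID 015681) probed with GST-tagged S. cerevisiae TFs (full-length or DBD) made by in vitro transcription/translation (PURExpress), about 100-200 nM. Bound TF was detected with fluorescent anti-GST. Each ungapped 8-mer (which stands for itself and its reverse complement) is scored by the PBM enrichment score (E-score), a modified Wilcoxon-Mann-Whitney statistic from -0.5 to +0.5, computed with the Universal PBM Analysis Suite. Scale: above 0.35 generally sequence-specific binding.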

Sequence	PBM E-score
TGGGAGAA	-0.07
AGTCCAGA	0.0785
ATTCGGAG	0.432
CACTCCTG	-0.0764
CGCGACAC	0.0583
CATTATAA	0.126
CAAACGGA	0.302
AGTGGCAT	-0.231
GGAGTTCA	0.339
GTGAACCA	0.00963
CAACGGAG	0.399
ACGGAAAG	0.25
CGGAGAAC	0.33
AGTCAAAC	-0.135
CGTCGGAC	0.247
GGACATCC	0.0309
GGTTAACA	0.0261
CGCAGCTA	-0.0718
ATGGCCTA	-0.0487
GAGGCTCC	0.0186
CCGCGGAG	0.308
GAGAAGGC	-0.0615
CTATATAA	0.158
ACTCGCTA	0.0713
CTCGTTAA	0.1

Sequence	PBM E-score
ACGCTATA	-0.103
TAGGTACA	-0.0499
GCCGGCGA	0.0246
ACCGGATC	0.0878
ATTATTTA	0.347
CTGCTGTA	-0.0764
CCATTATA	0.135
CGAAATAA	0.313
ATCGGTAG	0.0989
CATCGGAA	0.269
CAAAATTA	0.241
CCTAACCA	0.0768
ACAGTCTC	-0.112
CGGTGTCC	0.0917
AATCCGCG	-0.103
GACTCGCC	-0.158
CTACCCAG	-0.18
CATGAGCC	-0.195
GAGAAGGA	-0.0992
ATGGAGTG	-0.0878
CGGAGAAA	0.391
TCACTTCA	-0.0869
AGGACCTC	-0.0609
CATATAAA	0.15
ACATTGGC	-0.21

Sequence	PBM E-score
CCAAAAGG	-0.0868
CTCTGTGA	-0.105
AGTCTCCC	-0.0841
AGAACTCT	0.07
CTAACTCC	0.221
ATCAATTC	0.135
CTCCGCAC	0.306
ATCCCGGA	0.328
TCTCTAAA	0.107
AGGCTCCG	0.357
CATCTGCG	-0.0835
AGACCTCC	-0.207
AATATATG	0.242
GTCCGAAA	0.447
AGATCGTC	-0.0781
CGCGACAG	-0.283
ATACTATC	0.202
AGCTGGCA	-0.241
AGATCGGA	0.348
ATATAGAG	0.0735
AGACCAAA	0.026
AGGAGAGA	-0.0542
CCTCGGCG	-0.0382
CGCCGGAG	0.391
GCTACTCA	0.0293

Sequence	PBM E-score
CTCAGGAC	-0.127
CAGTATTA	0.0764
AATAGCTC	-0.207
AATAAATT	0.237
TCATCGAA	0.0449
ATCCCGGG	-0.07
GGACTTAC	0.352
AGGCTACG	-0.345
TAAACGTA	0.131
GGGAATAA	0.233
TATGATAA	0.233
CGTAATTC	0.0414
CGGGAGCA	-0.0121
TCCGTTAA	0.326
ATTCCAAA	0.0401
AAACGGAA	0.331
CCACTCCG	0.444
ACCGGTCT	-0.115
CATATTAA	0.183
GTATACTA	-0.155
CTTATGTA	0.16
GCAACGCC	-0.114
AGTACTCA	0.0483
AAGTGATT	0.237
TGTTATAA	0.299

Sequence	PBM E-score
ATTATAAT	0.378
GGGATGGA	-0.0689
GCCAAGGC	-0.29
ATATACAA	0.256
CTCCGGCC	0.376
AATTCCGC	0.192
GGTGCAAA	0.0509
ATCCCTCC	-0.194
TGAAAGCA	0.148
ACGCGTCG	0.174
ATTACTCA	0.162
CCGGAAAA	0.37
GCCGAAAA	0.263
AGTTTTAT	0.211
GATGGAGA	0.0416
GAAAGTCC	0.326
CTTACTTA	0.11
CTTCGCAA	-0.0605
GTCACAAC	-0.0323
GTCCGGTA	0.373
AAAAGTCC	0.394
ATAATAAT	0.295
CTCCGCCC	0.217
GTCTTAAA	0.00721
ACTACAAC	0.266

Sequence	PBM E-score
AAATAATA	0.311
CTCTCAGA	-0.139
TCACCCCA	-0.0213
ATAAACTG	0.047
CCTCCGTA	0.0232
ACCGGACA	0.234
ATACAAAG	0.119
AGTCGGAG	0.316
CGATGAGC	-0.0442
CAATTCAA	0.0614
ATTTTATG	0.13
GGAGTTAA	0.337
AGTAACTC	0.115
CAGACGAA	0.298
ACCTGAGA	-0.0623
CTATTGGC	-0.227
GGAGTTAC	0.367
CTATCTCC	0.114
GTTCGGTA	0.141
CTGGAAAC	-0.0136
AAATATGA	0.114
AGCAGGTC	-0.176
ACCAAACC	0.0288
ACCGGACT	0.485
CTACCGGA	0.222

Sequence	PBM E-score
ATAATTAA	0.314
ACTCCGAT	0.491
AGCGTAGC	-0.0963
CATATTGA	0.0287
CTACACAG	-0.108
CACCGGAC	0.409
AGTCAGCA	-0.0199
CAGTCGAC	-0.0872
ACCCATGA	-0.124
ATTGAATC	0.00919
CCCCGGAC	0.357
ACTTAGCC	-0.129
ATATAAGC	0.0532
ATTGACCG	0.0305
ATGCGGAA	0.0745
CCCTAACA	0.071
ACTCACAG	0.0594
AGGAGTAG	-0.0194
CCTTTGAA	-0.0516
AAGTGAGC	-0.0565
GACACTGA	0.0506
GTAACGCA	0.021
